Laboratory results: the supplement of paper PMC6953052
Values joined by “and” are separate entries in the source; they are usually repeats but may differ in a detail not shown here. Identical values can stand only once. ± gives the standard deviation of the averaged measurements. Whole data set: some 1,700 compounds, median “fraction of GFP-LC3-positive cells (≥5 vesicles/cell)” near 0.43, cut for the highest 2% near 0.81. What follows is part of a selection rich in the highest values, with near analogues and random picks from the rest.

Test system: CbCln3 Δex7/8/Δex7/8 GFP-LC3 cerebellar neuronal cells
Assay: fraction of GFP-LC3-positive cells (≥5 vesicles/cell); higher = more autophagosome accumulation
Outline: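 Wild-type or mutant CbCln3 cerebellar cells stably expressing GFP-LC3 (2 × 10^3/well, 384-well) received ~50 nL compound in DMSO by pin transfer, in duplicate, for 24 h at 33 °C. Hoechst 33342 and LysoTracker Red were added for the final 30 min before 3.2% PFA fixation and 10× imaging of three fields per well. CellProfiler counted GFP-LC3 vesicles per cell. The value is the fraction of cells with 5 or more vesicles, averaged over duplicates, with out-of-focus images excluded.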

Row | SMILES | fraction of GFP-LC3-positive cells
1 | COc1cc(N)c(Cl)cc1C(=O)NC1CCN(Cc2ccccc2)CC1.O=C(O)/C=C\C(=O)O [Clebopride maleate] | 0.506
2 | CC(C(O)c1ccc(O)cc1)N1CCC(Cc2ccccc2)CC1.O=C(O)C(O)C(O)C(=O)O (stereo not drawn) [Ifenprodil tartrate] | 0.481
3 | Cl.Fc1ccc([C@@H]2CCNC[C@H]2COc2ccc3c(c2)OCO3)cc1 [Paroxetine Hydrochloride] | 0.5
4 | Nc1ccc(S(=O)(=O)Nc2ccc(Cl)nn2)cc1 [Sulfachloropyridazine] | 0.368
5 | CC1CNc2c(cccc2S(=O)(=O)N[C@@H](CCCNC(=N)N)C(=O)N2CC[C@@H](C)C[C@@H]2C(=O)O)C1 (stereo partly drawn) [Argatroban] | 0.486
6 | CCCCC[C@H](O)/C=C/C=C/C=C/[C@@H](O)C/C=C\CCCC(=O)O [8(S),15(S)-DiHETE all trans] | 0.456
7 | CCN(CC)CCOC(=O)c1ccc(N)cc1.Cl [Procaine hydrochloride] | 0.483
8 | C[C@]12C=CC(=O)C=C1CC[C@@H]1[C@@H]2[C@@H](O)C[C@@]2(C)[C@H]1CC[C@]2(O)C(=O)CO [Prednisolone] | 0.183
9 | CCCCOc1ccc(C(=O)CCN2CCCCC2)cc1.Cl [Dyclonine hydrochloride] | 0.322
10 | NC(=O)c1cc[n+](CC2=C(C(=O)[O-])N3C(=O)[C@@H](NC(=O)[C@@H](c4ccccc4)S(=O)(=O)[O-])[C@H]3SC2)cc1.[Na+] [Cefsulodin sodium salt] | 0.367
11 | CC1(C)[C@@H](OC(=O)CCC(=O)[O-])CC[C@]2(C)[C@H]3C(=O)C=C4[C@@H]5C[C@@](C)(C(=O)[O-])CC[C@]5(C)CC[C@@]4(C)[C@]3(C)CC[C@@H]12.[Na+].[Na+] [Carbenoxolone disodium salt] | 0.269
12 | COC(=O)Nc1nc2cc(Sc3ccccc3)ccc2[nH]1 [Fenbendazole] | 0.648
13 | COC(=O)Nc1nc2cc(SC(C)C)ccc2[nH]1 [Methiazole] | 0.836
14 | CCCSc1ccc2[nH]c(NC(=O)OC)nc2c1 [Albendazole] | 0.899
15 | CCCCc1ccc2[nH]c(NC(=O)OC)nc2c1 [Parbendazole] | 0.927
16 | CCCCCCCCCCCCCCCCCCc1ccc(C(=O)/C=C/C(=O)O)cc1 | 0.48
17 | CCCCCCCCCCCCCCCC(=O)NCCc1ccc(O)c(O)c1 [Palmitoyl dopamine] | 0.456
18 | NCc1ccccc1CC(=O)N[C@@H]1C(=O)N2C(C(=O)O)=C(CSc3nnnn3CC(=O)O)CS[C@H]12 [Ceforanide] | 0.519
19 | CC1CCc2cc(F)cc3c(=O)c(C(=O)O)cn1c23 (stereo not drawn) [Flumequine] | 0.273
20 | CC1/C=C/C=C/CC/C=C/C=C/C=C/C=C/C(O[C@@H]2O[C@H](C)[C@@H](O)[C@H](N)[C@@H]2O)CC(O)C(C(=O)O)C(O)CC(=O)CC(O)C(O)CCC(O)CC(O)CC(O)CC(=O)OC(C)C(C)C1O (stereo partly drawn) [Nystatine] | 0.294
21 | CC(=O)Oc1ccccc1C(=O)Oc1ccccc1C(=O)O [Acetylsalicylsalicylic acid] | 0.354
22 | CC(=O)OCOC(=O)CN(CC(=O)OCOC(C)=O)c1ccccc1OCCOc1ccccc1N(CC(=O)OCOC(C)=O)CC(=O)OCOC(C)=O | 0.851

Row | SMILES | fraction of GFP-LC3-positive cells
23 | COc1cc2nc(N3CCN(C(=O)c4ccco4)CC3)nc(N)c2cc1OC [prazocin] | 0.931
24 | COc1cc2nc(N3CCN(C(=O)C4CCCO4)CC3)nc(N)c2cc1OC.Cl (stereo not drawn) [Terazosin hydrochloride] | 0.396
25 | COc1cc2nc(N3CCN(C(=O)c4ccco4)CC3)nc(N)c2cc1OC.Cl [Prazosin hydrochloride] | 0.669
26 | CCCCC/C=C\C/C=C\C=C\[C@@H](O)C/C=C\CCCC(=O)O | 0.479
27 | CCCOc1ccccc1-c1nc2[nH]nnc2c(=O)[nH]1 [zaprinast] | 0.222
28 | Nc1nc2[nH]nnc2c(=O)[nH]1 [Azaguanine-8] | 0.845
29 | Nc1nc2c(ncn2COCCO)c(=O)[nH]1 [Acyclovir] | 0.421
30 | CN(C)CCOC(c1ccccc1)c1ccccc1.Cl [Diphenhydramine hydrochloride] | 0.531
31 | CCCCC[C@H](O)/C=C/C=C\C/C=C\CCCCC(=O)O | 0.403
32 | CCCCC(CC)CNC(=N)NC(=N)NCCCCCCNC(=N)NC(=N)NCC(CC)CCCC.Cl.Cl (stereo not drawn) [Alexidine dihydrochloride] | 0.537
33 | CCCNC(C)C(=O)Nc1ccccc1C.Cl (stereo not drawn) [Prilocaine hydrochloride] | 0.359
34 | C=CCOc1ccccc1OCC(O)CNC(C)C.Cl (stereo not drawn) [Oxprenolol hydrochloride] | 0.366
35 | Cl.OCCN1CCN(CC/C=C2/c3ccccc3Sc3ccc(Cl)cc32)CC1 [Zuclopenthixol hydrochloride] | 0.542
36 | O=c1cc(-c2ccc(O)cc2)oc2cc(O)cc(O)c12 [Apigenin] | 0.432
37 | CCCCCC(=O)/C=C/[C@H]1[C@H](O)CC(=O)[C@@H]1C/C=C\CCCC(=O)O [15-Keto-prostaglandin E2] | 0.471
38 | NS(=O)(=O)c1cc2c(cc1Cl)N=C(CSCc1ccccc1)NS2(=O)=O [Benzthiazide] | 0.293
39 | CS(=O)(=O)Nc1ccc([N+](=O)[O-])cc1Oc1ccccc1 [Nimesulide] | 0.391
40 | CC(C)NC[C@H](O)c1ccc(O)c(O)c1.Cl [(-)-Isoproterenol hydrochloride] | 0.349
41 | CN(C(=O)C(Cl)Cl)c1ccc(OC(=O)c2ccco2)cc1 [Diloxanide furoate] | 0.372
42 | Cl.c1ccc2c(c1)CCCC2C1=NCCN1 (stereo not drawn) [Tetrahydrozoline hydrochloride] | 0.357
43 | CC(C)C[C@H](NC(=O)[C@H]1CCCN1C(=O)OCc1ccccc1)C(=O)NCC(=O)NO | 0.442
44 | Cn1cc(C2=C(c3cn(CCCSC(=N)N)c4ccccc34)C(=O)NC2=O)c2ccccc21 | 0.854 ± 0.15

Row | SMILES | fraction of GFP-LC3-positive cells
45 | CN(C)CCCn1cc(C2=C(c3c[nH]c4ccccc34)C(=O)NC2=O)c2ccccc21 | 0.583 and 0.599
46 | CN(C)CCC=C1c2ccccc2C=Cc2ccccc21.Cl [Cyclobenzaprine hydrochloride] | 0.513
47 | CC[C@]1(O)C[C@@H]2CN(CCc3c([nH]c4ccccc34)[C@@](C(=O)OC)(c3cc4c(cc3OC)N(C)[C@H]3[C@@](O)(C(=O)OC)[C@H](OC(C)=O)[C@]5(CC)C=CCN6CC[C@]43[C@@H]65)C2)C1.O=S(=O)(O)O [vinblastine] | 0.848
48 | CC/C=C\C/C=C\C/C=C\CCCCCCCCCCCC(=O)O [Docosatrienoic acid (22:3 N-3)] | 0.466
49 | CC/C=C\C/C=C\C/C=C\CCCCCCCCCCCC(=O)O | 0.417
50 | CC/C=C\C/C=C\C/C=C\CCCCCCCCCCCC(=O)O [Docosatrienoic acid (22:3 n-3)] | 0.541
51 | CC[N+](C)(C)c1cccc(O)c1.[Cl-] [Edrophonium chloride] | 0.407
52 | CC(C)NNC(=O)c1ccncc1.O=P(O)(O)O [Iproniazide phosphate] | 0.489
53 | CNCCCN1c2ccccc2CCc2ccccc21.Cl [Desipramine hydrochloride] | 0.486
54 | CN(C)CCOC(C)(c1ccccc1)c1ccccn1.O=C(O)CCC(=O)O (stereo not drawn) [Doxylamine succinate] | 0.314
55 | O=C(NCC1CCCCN1)c1cc(OCC(F)(F)F)ccc1OCC(F)(F)F (stereo not drawn) | 0.524
56 | c1ccc2[nH]c(-c3cscn3)nc2c1 [Tiabendazole] | 0.326
57 | CC[C@H]1[C@@H]2C=C[C@@H]3[C@H]4C/C=C\C(=O)NCCC[C@@H]5NC(=O)C(=C5O)C(=O)CC[C@@H]4C[C@@H]3[C@H]2C[C@H]1C [Ikarugamyin] | 0.921
58 | CCCCCCCC/C=C\CCCCCCCC(=O)NCCc1ccc(O)c(O)c1 [Oleoyl dopamine] | 0.611
59 | CCCCC/C=C\C=C\C(O)CCCCCCCC(=O)O (racemic) | 0.29
60 | CCOC(=O)[C@H](CCc1ccccc1)N[C@@H](C)C(=O)N1CCC[C@H]1C(=O)O.O=C(O)/C=C\C(=O)O [Enalapril maleate] | 0.395
61 | CCCCC[C@H](O)/C=C/C=C/C=C/[C@H](O)C/C=C\CCCC(=O)O [8(R),15(S)-DiHETE all trans] | 0.298
62 | CC[N+](CC)(CC)CCC(O)(c1ccccc1)C1CCCCC1.[Cl-] (stereo not drawn) [Tridihexethyl chloride] | 0.44
63 | CCCCCCCCCCCCCCCCOC[C@H](COP(=O)([O-])OCC[N+](C)(C)C)OC(=O)NC | 0.4228 ± 0.0025
64 | NC(=O)N/N=C/c1ccc([N+](=O)[O-])o1 [Nitrofural] | 0.493
65 | CCC1NC(=O)c2cc(S(N)(=O)=O)c(Cl)cc2N1 (stereo not drawn) [Quinethazone] | 0.417
66 | CN(C)CCCSC(=N)N.Cl.Cl [Dimaprit dihydrochloride] | 0.45

Row | SMILES | fraction of GFP-LC3-positive cells
67 | Nc1nc(=O)[nH]cc1F [Flucytosine] | 0.296
68 | Cl.Clc1ccccc1CN1CCc2sccc2C1 [Ticlopidine hydrochloride] | 0.403
69 | CN[C@H]1CC[C@@H](c2ccc(Cl)c(Cl)c2)c2ccccc21 [Sertraline] | 0.311
70 | Oc1ccc(-c2nc(-c3ccc(F)cc3)c(-c3ccncc3)[nH]2)cc1 | 0.524 and 0.566
71 | N=C(N)NCCC[C@H](NC(=O)[C@@H]1CCCN1C(=O)[C@H](N)Cc1ccccc1)C(=O)CCl | 0.502
72 | CC(=O)N[C@@H](CC(C)C)C(=O)N[C@@H](CC(C)C)C(=O)N[C@H](C=O)CCCNC(=N)N [Leupeptin] | 0.392
73 | CCCC[C@@H](C=O)NC(=O)[C@H](CC(C)C)NC(=O)[C@H](CC(C)C)NC(C)=O | 0.93
74 | CSCC[C@@H](C=O)NC(=O)[C@H](CC(C)C)NC(=O)[C@H](CC(C)C)NC(C)=O | 0.448
75 | CCOC(=O)/N=c1/c[n+](N2CCOCC2)[n-]o1 [Molsidomine] | 0.473
76 | CCC[C@@H]1C[C@@H](C(=O)N[C@@H]([C@H]2O[C@H](SC)[C@H](O)[C@@H](O)[C@@H]2O)[C@@H](C)O)N(C)C1.Cl [Lincomycin hydrochloride] | 0.505
77 | CS(=O)(=O)c1ccc([C@@H](O)[C@@H](CF)NC(=O)C(Cl)Cl)cc1 [Florfenicol] | 0.355
78 | CN(C)c1ccc(/C=C2\C(=O)Nc3ccccc32)cc1 | 0.441 and 0.394
79 | COC(=O)Nc1nc2cc(C(=O)c3ccccc3)ccc2[nH]1 [Mebendazole] | 0.9
80 | COC(=O)Nc1nc2cc(C(=O)c3cccs3)ccc2[nH]1 [nocodazole] | 0.612
81 | CC(C(=O)O)c1ccc(C(=O)c2cccs2)cc1 (stereo not drawn) [Suprofen] | 0.46
82 | CC(C(=O)O)c1cccc(C(=O)c2ccccc2)c1 (stereo not drawn) [Ketoprofen] | 0.499
83 | COC(=O)Nc1nc2cc(C(=O)c3cccs3)ccc2[nH]1 [Nocodazole] | 0.916
84 | O=C(O)c1ccc2nc(-c3ccccc3)c(-c3ccccc3)nc2c1 | 0.507
85 | Cc1cc(C2CCCCC2)n(O)c(=O)c1.NCCO [Ciclopirox ethanolamine] | 0.809
86 | Cc1cc(=O)n(-c2ccccc2)n1C [Antipyrine] | 0.36
87 | CC(C)COCC(CN(Cc1ccccc1)c1ccccc1)N1CCCC1 (stereo not drawn) | 0.621
88 | CCCCC[C@H](O)/C=C/C=C\C/C=C\C/C=C\CCCC(=O)O | 0.405 ± 0.089
